Values without a mark were called inactive. Results filed as inconclusive are left out. Activity calls are given as the source filed them. Unless noted, calls follow the shape of the dose curve; as a rule, active = well fitted curve in the direction sought with a large enough effect; inconclusive = small, poorly fitted or top-dose-only effect, or another doubt; inactive = no such curve, though single readings can be large; an effect the other way counts as inactive or inconclusive.
How the values were obtained:
[1] = target: Lysosomal acid glucosylceramidase (Homo sapiens) (UniProt P04062); assay: Glucocerebrosidase-p2 (AID 348; in the data active = potency below about 10 µM; also: potency is read from the fitted curve at half-maximal effect); conditions: purified GBA, blue fluorogenic substrate, 40 min
Summary of the method: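 Compounds titrated from 0.6 nM upwards against 0.2 nM enzyme in pH 5.9 citric acid/KH2PO4, taurocholate, tween-20; blue fluorogenic substrate 80 uM, 40 min room temperature, stopped and read Ex 365/Em 440 for AC50.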

[2] = AP1 Signaling Pathway (AID 357; active = well fitted curve in either direction with a large enough effect, not every such curve was filed as active;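 also: ME-180 reporter cells stimulated with EGF at its EC50 level; % is scaled to controls: 0 for no effect and ±100 for the full control effect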); conditions: ME-180 AP-1-bla reporter, EGF-induced, beta-lactamase ratio, 5 h; at 7.69 µM (top of the series) unless noted
Summary of the method: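 Modulation of EGF-driven AP-1 transcription was assessed with a beta-lactamase reporter in ME-180 cells. Compound and EC50 EGF were co-incubated 5 hours at 37 °C before 2.5-hour CCF4 loading at room temperature and dual-emission reading.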

[3] = target: Cytochrome P450 1A2 (Homo sapiens) (UniProt P05177); assay: p450-cyp1a2 (AID 410; calls by dose curve; also: potency is read from the fitted curve at half-maximal effect); conditions: recombinant CYP1A2, luciferin-ME demethylation, luminescence; series mostly up to 57 µM
Summary of the method: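 Human CYP1A2 (20nM) demethylated Luciferin-ME at its Km (100uM) in 100mM KPO4. After 10 min compound preincubation, NADPH regeneration ran the reaction 60 min at room temperature. Luciferin was read by luminescence, normalized to 57 uM furafylline.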

[4] = NFAT Signaling Pathway (AID 444; active = well fitted curve in either direction with a large enough effect, not every such curve was filed as active;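 also: carbachol stimulus at about its EC50 of 1 µM final; % is scaled to controls: 0 for no effect and ±100 for the full control effect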); conditions: Jurkat NFAT-bla M1, carbachol, beta-lactamase ratio, 5 h; at 7.69 µM (top of the series) unless noted
Summary of the method: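 Jurkat cells with NFAT-driven β-lactamase reporter and co-expressed M1 receptor, stimulated with carbachol (final 1 uM, ~EC50), compound titration, 5 h at 37 °C. CCF4 loaded 1 h at RT; 460/530 nm ratio gave %activity and AC50.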

[5] = Stat Signaling Pathway (AID 446; active = well fitted curve in either direction with a large enough effect, not every such curve was filed as active;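 also: ME-180 cervical cancer cells given 40 pM IL-6 alongside compound; SIE-controlled beta-lactamase reporter measured as 460/530 nm FRET emission ratio; % is scaled to controls: 0 for no effect and ±100 for the full control effect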); conditions: ME-180 SIE beta-lactamase reporter, IL-6 stimulated, 5 h; at 7.69 µM (top of the series) unless noted
Summary of the method: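 ME-180 SIE-bla cells; overnight plating; cpd + IL-6 40 pM, 5 h, 37 C; LiveBLAzer 2.5 h RT; 460/530 nm emission ratio. Normalized to 300 pM IL-6 and 125 nM JAK inhibitor controls.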

[6] = target: Glucocorticoid receptor (Homo sapiens) (UniProt P04150); assay: GR-GFP Redistribution (AID 450;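 active = compounds whose dose series gives a full or clear partial fitted curve of increased nuclear translocation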; also: potency is read from the fitted curve at half-maximal effect); conditions: U2OS GR-GFP nuclear translocation, laser cytometry, 2 h
[7] = target: Glucocorticoid receptor (Homo sapiens) (UniProt P04150); assay: GR-EFC Redistribution (AID 451; calls by dose curve; also: potency is read from the fitted curve at half-maximal effect); conditions: CHO-K1 GR-EFC translocation, beta-gal luminescence, 2 h
Summary of the method: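 CHO-K1 cells expressing nuclear EA and GR-ED fragments of b-gal; compounds titrated up to 46 uM final, 2 h at 37 C. GR nuclear translocation read as complemented b-gal luminescence after 1 h RT detection.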

[8] = target: Mitogen-activated protein kinase 10 (Mus musculus) (UniProt Q61831); assay: JNK3 AlphaScreen Assay (AID 530; active = well fitted curve in either direction with a large enough effect, not every such curve was filed as active;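 also: kinase came from lysate of stimulated human HepG2 cells; signal reports phosphorylation of biotinylated GST-cJun 1-79 at Ser73 with 10 µM ATP; % is scaled to controls: 0 for no effect and ±100 for the full control effect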); conditions: JNK3 lysate, c-Jun phosphorylation; series mostly up to 57.1 µM
Summary of the method: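 qHTS format: compounds tested as titrations against IL-1beta/TNF-alpha-activated HepG2 lysate JNK3 with biotin-GST-cJun substrate and 10 uM ATP at room temperature. Loss of anti-phospho-cJun AlphaScreen signal indicates inhibition.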

[9] = target: Cytochrome P450 2C9 (Homo sapiens) (UniProt P11712); assay: qHTS Assay for Inhibitors and Substrates of Cytochrome P450 2C9 (AID 883); conditions: recombinant CYP2C9, luciferin-H luminescence, 60 min; series mostly up to 57.1 µM; also: potency is read from the fitted curve at half-maximal effect; nearly all actives have a fitted effect of over 60% in size
Summary of the method: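 10nM CYP2C9 + 100uM Luciferin-H (=KM), 25mM KPO4; cpd 10 min 37C; NADPH regen, 60 min 37C; stop/detect with P450 Glo-Buffer 20 min; luminescence. Norm. to 57uM sulphaphenazole as full inhibition.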

[10] = target: Cytochrome P450 3A4 (Homo sapiens) (UniProt P08684); assay: qHTS Assay for Activators of Cytochrome P450 3A4 (AID 885); conditions: recombinant CYP3A4, Luciferin-PPXE luminescence, 60 min; series mostly up to 57.1 µM; also: nearly all actives have a fitted effect of over 65% in size
Summary of the method: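 20nM CYP3A4 + 25uM Luciferin-PPXE (=KM), 200mM KPO4; cpd 10 min RT; NADPH regen, 60 min RT; stop w/ detection buffer, 20 min; luminescence. Normalized to 57 uM ketoconazole.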

[11] = target: Cytochrome P450 2D6 (Homo sapiens) (UniProt P10635); assay: qHTS Assay for Inhibitors and Substrates of Cytochrome P450 2D6 (AID 891); conditions: recombinant CYP2D6, luciferin-ME EGE luminescence; series mostly up to 57.1 µM; also: potency is read from the fitted curve at half-maximal effect; nearly all actives have a fitted effect of over 60% in size
Summary of the method: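 Human CYP2D6 (5 nM) with 30 uM Luciferin-ME EGE (at Km) in 100 mM KPO4, compound preincubated 10 min, then NADPH regeneration system for 60 min at room temperature. Luciferin read by luminescence; normalized to 1.43 uM quinidine.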

[12] = target: Cytochrome P450 2C19 (Homo sapiens) (UniProt P33261); assay: qHTS Assay for Inhibitors and Substrates of Cytochrome P450 2C19 (AID 899); conditions: recombinant CYP2C19, luciferin-H EGE luminescence; series mostly up to 57.1 µM; also: potency is read from the fitted curve at half-maximal effect; nearly all actives have a fitted effect of over 60% in size
Summary of the method: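 Luminescent read-out of luciferin formed from Luciferin-H EGE (10uM, equal to KM). Enzyme 5nM in 50mM KPO4; compound added, 10 min at 37C, then NADPH regenerating system for 60 min at 37C. Full inhibition defined by 57uM ketoconazole.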

[13] = target: Dual specificity protein kinase CLK4 (Homo sapiens) (UniProt Q9HAZ1); assay: qHTS Assay for Inhibitors of CDC-like Kinase 4 (Kinase-Glo Assay) (AID 1770); conditions: recombinant Clk4, Kinase-Glo ATP depletion luminescence; series mostly up to 66.7 µM; also: nearly all actives have a fitted effect of over 65% in size; also: potency is read from the fitted curve at half-maximal effect
Summary of the method: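 25 nM Clk4 with 100 uM RS repeat peptide and 1 uM ATP (final) in Tris pH7.5, 10 mM MgCl2, 4.5 h at room temperature. Remaining ATP measured by Kinase-Glo luciferase luminescence.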

[14] = target: Dual specificity protein kinase CLK4 (Homo sapiens) (UniProt Q9HAZ1); assay: qHTS Assay for Inhibitors of CDC-like Kinase 4 (ADP-Glo Assay) (AID 1771); conditions: recombinant CLK4, ADP-Glo luminescence; series mostly up to 80 µM; also: nearly all actives have a fitted effect of over 70% in size; also: potency is read from the fitted curve at half-maximal effect
Summary of the method: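 Clk4 (25 nM) was incubated 1 hr at room temperature with 100 uM RS repeat peptide and 1 uM ATP in buffer with 2 mM MgCl2, 0.5 mM EGTA, 2.5 mM DTT. ADP formed was quantified by ADP-Glo luminescence.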

[15] = target: Ubiquitin carboxyl-terminal hydrolase 1 (Homo sapiens) (UniProt O94782); assay: Inhibitors of USP1/UAF1: Pilot qHTS (AID 504865); conditions: purified USP1/UAF1, Ub-rhodamine cleavage fluorescence; series mostly up to 54.9 µM;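 also: rhodamine fluorescence freed from ubiquitin-rhodamine substrate followed over time; top concentration of the series differs between compounds; % is scaled to controls: 0 for no effect and ±100 for the full control effect; nearly all actives have a fitted effect of over 35% in size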
Summary of the method: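 USP1/UAF1 complex at 1 nM preincubated 15 min at room temperature with compound, then Ub-Rho substrate added at 150 nM final. Fluorescence (480/540 nm) read kinetically in 50 mM HEPES pH 7.8, 0.5 mM EDTA, 1 mM TCEP, 0.1 mg/ml BSA, 0.01% Tween-20.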

[16] = Primary qHTS for small molecule stabilizers of the endoplasmic reticulum resident proteome: Secreted ER Calcium Modulated Protein (SERCaMP) assay (AID 1508630); conditions: SH-SY5Y GLuc-SERCaMP (Gaussia luciferase released on ER calcium loss) secretion, thapsigargin, luminescence; series mostly up to 38.4 µM; also: % is scaled to controls: 0 for no effect and ±100 for the full control effect
Summary of the method: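 GLuc-SERCaMP-expressing SH-SY5Y cells, pretreated 16 h with compound, are challenged with thapsigargin to empty ER calcium stores; after 4 h, coelenterazine is added directly to the medium and luminescence is imaged.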

[17] = qHTS Assay for Identification of Small Molecule Agonists for Hypoxia Response Element Signaling Pathway (AID 914; active = well fitted activation curve with a large enough effect in the signal ratio, with a control signal flat, not every such curve was filed as active; the % refers to the signal ratio; also: potency is read from the fitted curve at half-maximal effect; as to activation: % of control where 0% means no effect); conditions: ME-180 (cervical carcinoma) HRE-bla reporter, beta-lactamase ratio, CoCl2, 17 h; activation: hits give high values
Summary of the method: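 In Opti-MEM containing 0.5% dialyzed FBS and 10 mM HEPES, ME-180 HRE-bla cells received a compound titration and EC50 CoCl2. They were incubated 17 hours, then CCF4-loaded 2.5 hours at room temperature before ratio reading.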

[18] = target: Cytochrome P450 3A4 (Homo sapiens) (UniProt P08684); assay: qHTS Assay for Inhibitors and Substrates of Cytochrome P450 3A4 (AID 884); conditions: recombinant CYP3A4, Luciferin-PPXE luminescence; series mostly up to 57.1 µM; also: potency is read from the fitted curve at half-maximal effect; nearly all actives have a fitted effect of over 50% in size
Summary of the method: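 20 nM human CYP3A4 with 25 uM Luciferin-PPXE (at KM) in 200 mM KPO4, preincubated 10 min with compound; NADPH regeneration started a 60 min RT reaction. Luciferin detected by luminescence, normalized to 57 uM ketoconazole as full inhibition.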

[19] = target: 3',5'-cyclic-AMP phosphodiesterase 4B (Homo sapiens) (UniProt Q07343); assay: qHTS Assay for Inhibitors of PDE-IV (AID 607; active = well fitted activation curve with a large enough effect in the main read-out, with a control signal flat, not every such curve was filed as active; also: % of control where 0% means no effect); conditions: HEK293 ACTOne CNG channel cells, membrane potential fluorescence; series mostly up to 22.9 µM
Summary of the method: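 ACTOne HEK293 cells carry a modified cAMP-gated CNG channel and express endogenous PDE4; plated 1000 cells/well, compounds up to 22.9 uM final. Membrane-potential dye fluorescence (ex 535/em 590) was read; parental cells received 10 uM forskolin + 100 uM RO 20-1724.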

Chain of Cytochrome P450 3A4 (Homo sapiens) (P08684 whole entry, looked up): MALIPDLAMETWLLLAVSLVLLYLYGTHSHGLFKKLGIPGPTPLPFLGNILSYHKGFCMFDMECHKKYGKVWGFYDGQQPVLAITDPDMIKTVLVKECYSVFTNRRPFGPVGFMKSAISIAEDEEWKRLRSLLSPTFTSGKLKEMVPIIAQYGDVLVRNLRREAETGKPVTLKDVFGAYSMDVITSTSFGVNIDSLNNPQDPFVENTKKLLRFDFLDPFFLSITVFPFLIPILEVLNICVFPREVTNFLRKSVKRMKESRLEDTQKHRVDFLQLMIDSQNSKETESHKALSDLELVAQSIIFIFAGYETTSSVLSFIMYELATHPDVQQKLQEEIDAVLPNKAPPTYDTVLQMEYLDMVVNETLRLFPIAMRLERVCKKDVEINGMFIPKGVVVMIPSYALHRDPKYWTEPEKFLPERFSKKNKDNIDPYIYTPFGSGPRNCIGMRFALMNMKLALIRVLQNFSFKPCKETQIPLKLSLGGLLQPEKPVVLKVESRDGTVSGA
Chain of Ubiquitin carboxyl-terminal hydrolase 1 (Homo sapiens) (O94782 whole entry, looked up): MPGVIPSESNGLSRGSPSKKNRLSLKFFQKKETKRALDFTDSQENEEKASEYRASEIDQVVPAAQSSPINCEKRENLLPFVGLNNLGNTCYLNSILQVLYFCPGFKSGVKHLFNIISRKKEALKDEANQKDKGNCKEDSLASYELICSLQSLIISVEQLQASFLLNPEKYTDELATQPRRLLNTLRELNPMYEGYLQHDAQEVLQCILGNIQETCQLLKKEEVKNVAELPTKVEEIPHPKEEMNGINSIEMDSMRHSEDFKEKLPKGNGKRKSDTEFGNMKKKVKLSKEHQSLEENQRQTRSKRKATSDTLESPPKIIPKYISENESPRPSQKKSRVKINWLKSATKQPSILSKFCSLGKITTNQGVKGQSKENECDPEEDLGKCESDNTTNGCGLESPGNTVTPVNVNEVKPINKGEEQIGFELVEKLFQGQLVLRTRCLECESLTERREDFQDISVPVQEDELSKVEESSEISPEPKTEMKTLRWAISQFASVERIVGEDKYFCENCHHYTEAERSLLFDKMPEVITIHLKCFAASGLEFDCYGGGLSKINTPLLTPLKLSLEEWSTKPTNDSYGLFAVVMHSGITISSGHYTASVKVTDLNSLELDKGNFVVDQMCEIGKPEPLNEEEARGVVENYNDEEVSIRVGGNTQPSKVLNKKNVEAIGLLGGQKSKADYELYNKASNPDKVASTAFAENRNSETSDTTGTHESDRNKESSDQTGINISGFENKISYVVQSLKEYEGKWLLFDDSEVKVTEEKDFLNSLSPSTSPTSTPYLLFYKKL
Chain of Cytochrome P450 2C19 (Homo sapiens) (P33261 whole entry, looked up): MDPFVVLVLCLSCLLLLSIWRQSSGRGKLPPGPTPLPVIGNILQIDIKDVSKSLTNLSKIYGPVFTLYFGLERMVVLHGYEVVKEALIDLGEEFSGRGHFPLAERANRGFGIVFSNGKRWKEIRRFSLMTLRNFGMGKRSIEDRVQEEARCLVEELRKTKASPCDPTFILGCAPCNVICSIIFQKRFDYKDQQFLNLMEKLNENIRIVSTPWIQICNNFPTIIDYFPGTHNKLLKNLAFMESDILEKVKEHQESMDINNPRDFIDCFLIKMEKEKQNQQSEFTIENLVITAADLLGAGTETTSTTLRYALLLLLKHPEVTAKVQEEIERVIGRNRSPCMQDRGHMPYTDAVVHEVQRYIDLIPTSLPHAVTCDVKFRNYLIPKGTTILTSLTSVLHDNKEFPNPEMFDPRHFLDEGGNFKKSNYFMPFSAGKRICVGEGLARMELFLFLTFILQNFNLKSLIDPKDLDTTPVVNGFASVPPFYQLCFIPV
Chain of Cytochrome P450 1A2 (Homo sapiens) (P05177 whole entry, looked up): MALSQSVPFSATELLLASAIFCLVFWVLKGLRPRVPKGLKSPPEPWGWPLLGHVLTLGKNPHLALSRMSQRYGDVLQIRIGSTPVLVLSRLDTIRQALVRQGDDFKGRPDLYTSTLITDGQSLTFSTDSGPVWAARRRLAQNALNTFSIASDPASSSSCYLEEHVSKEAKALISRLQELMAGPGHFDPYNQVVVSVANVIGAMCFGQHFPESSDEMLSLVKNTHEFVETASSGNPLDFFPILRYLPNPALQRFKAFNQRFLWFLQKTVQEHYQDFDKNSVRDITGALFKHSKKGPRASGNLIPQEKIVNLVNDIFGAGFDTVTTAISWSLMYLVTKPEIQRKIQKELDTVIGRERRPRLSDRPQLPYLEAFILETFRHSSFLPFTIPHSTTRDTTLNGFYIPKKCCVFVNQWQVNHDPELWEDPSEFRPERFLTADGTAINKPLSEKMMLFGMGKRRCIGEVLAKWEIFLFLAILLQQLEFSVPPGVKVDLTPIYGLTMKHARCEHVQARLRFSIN
Chain of Lysosomal acid glucosylceramidase (Homo sapiens) (P04062 whole entry, looked up): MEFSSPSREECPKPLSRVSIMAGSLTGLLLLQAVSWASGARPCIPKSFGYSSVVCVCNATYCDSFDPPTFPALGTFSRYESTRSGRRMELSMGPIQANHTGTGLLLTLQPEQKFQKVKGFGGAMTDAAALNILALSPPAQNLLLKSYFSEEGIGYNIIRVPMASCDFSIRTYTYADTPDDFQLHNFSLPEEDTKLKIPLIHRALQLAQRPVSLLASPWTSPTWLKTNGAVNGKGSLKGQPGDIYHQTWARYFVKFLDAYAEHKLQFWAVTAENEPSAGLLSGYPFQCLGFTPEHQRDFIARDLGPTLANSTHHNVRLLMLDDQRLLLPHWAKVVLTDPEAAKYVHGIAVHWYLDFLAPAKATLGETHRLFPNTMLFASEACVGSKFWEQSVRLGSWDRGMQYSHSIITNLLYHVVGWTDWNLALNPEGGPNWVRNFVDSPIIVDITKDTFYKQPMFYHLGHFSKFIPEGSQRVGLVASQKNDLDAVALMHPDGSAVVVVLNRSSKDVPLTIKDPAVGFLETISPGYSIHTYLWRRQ
Chain of Glucocorticoid receptor (Homo sapiens) (P04150 whole entry, looked up, the tested form may be a part): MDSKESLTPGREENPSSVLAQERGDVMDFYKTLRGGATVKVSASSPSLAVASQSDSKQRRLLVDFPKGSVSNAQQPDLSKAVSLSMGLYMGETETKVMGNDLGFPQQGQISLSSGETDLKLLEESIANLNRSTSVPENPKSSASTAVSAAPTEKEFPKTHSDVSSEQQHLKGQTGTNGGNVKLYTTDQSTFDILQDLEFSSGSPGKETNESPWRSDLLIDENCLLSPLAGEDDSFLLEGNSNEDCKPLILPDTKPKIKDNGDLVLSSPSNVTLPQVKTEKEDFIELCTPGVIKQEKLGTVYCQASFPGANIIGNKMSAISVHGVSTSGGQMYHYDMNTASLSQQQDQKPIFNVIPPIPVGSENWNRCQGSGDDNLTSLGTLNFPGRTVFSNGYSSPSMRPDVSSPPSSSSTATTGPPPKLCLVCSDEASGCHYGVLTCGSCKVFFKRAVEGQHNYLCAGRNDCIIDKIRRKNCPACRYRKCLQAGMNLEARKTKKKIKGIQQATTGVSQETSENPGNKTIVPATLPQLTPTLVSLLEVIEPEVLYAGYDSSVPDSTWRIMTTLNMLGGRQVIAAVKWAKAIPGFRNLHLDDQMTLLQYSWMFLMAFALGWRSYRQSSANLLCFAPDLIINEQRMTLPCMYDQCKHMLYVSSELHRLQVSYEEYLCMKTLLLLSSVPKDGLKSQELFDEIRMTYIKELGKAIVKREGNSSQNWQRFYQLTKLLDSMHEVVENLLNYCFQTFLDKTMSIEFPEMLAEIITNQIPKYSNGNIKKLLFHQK
Chain of Dual specificity protein kinase CLK4 (Homo sapiens) (Q9HAZ1 whole entry, looked up): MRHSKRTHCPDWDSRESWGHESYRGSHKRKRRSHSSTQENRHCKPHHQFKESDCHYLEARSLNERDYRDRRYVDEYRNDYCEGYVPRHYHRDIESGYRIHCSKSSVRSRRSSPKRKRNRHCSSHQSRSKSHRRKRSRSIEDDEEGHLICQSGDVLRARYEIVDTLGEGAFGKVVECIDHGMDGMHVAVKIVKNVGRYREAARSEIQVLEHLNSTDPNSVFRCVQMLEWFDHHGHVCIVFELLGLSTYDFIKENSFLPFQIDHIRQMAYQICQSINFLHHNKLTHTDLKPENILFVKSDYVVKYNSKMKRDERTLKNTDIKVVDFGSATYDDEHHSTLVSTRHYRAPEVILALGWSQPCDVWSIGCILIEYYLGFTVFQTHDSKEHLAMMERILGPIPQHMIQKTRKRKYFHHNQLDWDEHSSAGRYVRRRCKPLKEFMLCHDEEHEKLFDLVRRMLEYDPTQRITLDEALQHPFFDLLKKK
Chain of 3',5'-cyclic-AMP phosphodiesterase 4B (Homo sapiens) (Q07343 whole entry, looked up): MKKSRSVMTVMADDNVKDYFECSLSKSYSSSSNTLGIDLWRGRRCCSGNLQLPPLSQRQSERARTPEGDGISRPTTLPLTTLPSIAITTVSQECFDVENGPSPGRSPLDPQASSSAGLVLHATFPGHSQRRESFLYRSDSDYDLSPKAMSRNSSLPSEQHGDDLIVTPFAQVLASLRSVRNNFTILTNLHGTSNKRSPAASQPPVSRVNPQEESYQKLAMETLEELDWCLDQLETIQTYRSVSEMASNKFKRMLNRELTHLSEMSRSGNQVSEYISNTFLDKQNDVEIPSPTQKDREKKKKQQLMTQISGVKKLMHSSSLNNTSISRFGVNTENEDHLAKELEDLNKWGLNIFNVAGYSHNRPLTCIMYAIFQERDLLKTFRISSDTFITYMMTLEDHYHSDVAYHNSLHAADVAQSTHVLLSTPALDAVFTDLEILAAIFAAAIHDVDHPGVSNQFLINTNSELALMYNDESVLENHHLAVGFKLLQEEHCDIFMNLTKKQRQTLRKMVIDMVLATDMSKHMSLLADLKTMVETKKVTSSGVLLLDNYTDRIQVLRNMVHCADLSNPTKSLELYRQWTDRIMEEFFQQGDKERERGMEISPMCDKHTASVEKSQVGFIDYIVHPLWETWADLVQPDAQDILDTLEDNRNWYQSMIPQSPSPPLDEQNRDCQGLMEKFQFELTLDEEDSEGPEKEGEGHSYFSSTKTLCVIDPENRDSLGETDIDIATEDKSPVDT

| Compound | Potency [1] | activity change, negative = inhibition [2] | Potency [3] | activity change, negative = inhibition [4] | activity, negative = inhibition [5] | Potency [6] | Potency [7] | Potency [8] | Potency [9] | Potency [10] | Potency [11] | Potency [12] | Potency [13] | Potency [14] | Potency [15] | outcome [16] | Potency [17] | Potency [18] | Potency [19] | activation [17] |
| --- | --- | --- | --- | --- | --- | --- | --- | --- | --- | --- | --- | --- | --- | --- | --- | --- | --- | --- | --- | --- |
| c1cncc(-c2nccc(NCc3cccs3)n2)c1 | > 11.4 µM | 4.03% | 0.2 µM (active) | 13.5% | -3.1% | > 46 µM | > 46 µM | inactive | 0.398 µM (active) | inactive | 0.631 µM (active) | 7.94 µM (active) | 14.1 µM (active) | 10 µM (active) | inactive | inactive | – | – | – | – |
| O=c1c(-c2ccc(Cl)cc2)nc2cnc(Nc3ccccc3)nc2n1C[C@H]1CCCO1 | > 11.4 µM | -8.65% | 12.6 µM (active) | -7.53% | – | > 9.22 µM | > 46 µM | inactive | – | – | – | – | inactive | inactive | inactive | inactive | 0.126 µM (active) | – | – | – |
| c1ccc(Nc2nc(-c3ccc4c(c3)OCO4)nc3ccccc23)cc1 | 9.63 µM (active) | -19.9% | 1.26 µM (active) | -26.1% | -2.81% | > 46 µM | > 46 µM | inactive | – | inactive | – | 3.16 µM (active) | 28.2 µM (active) | 31.6 µM (active) | inactive | inactive | – | 5.01 µM (active) | – | – |
| COc1cccc(-c2cc(NCc3ccccc3OC)ncn2)c1 | > 11.4 µM | -14.5% | 1.26 µM (active) | 6.41% | -1.37% | > 46 µM | > 46 µM | inactive | – | inactive | – | 7.94 µM (active) | 15.8 µM (active) | 28.2 µM (active) | inactive | inactive | – | – | inactive | – |
| FC(F)(F)c1ccccc1-c1nc(-n2ccnc2)c2ccccc2n1 | > 11.4 µM | 9.46% | – | 3.74% | -3.35% | > 46 µM | > 46 µM | inactive | – | – | – | – | 15.8 µM (active) | 17.8 µM (active) | inactive | inactive | – | – | inactive | 2.67% |
| CN(Cc1ccco1)c1ncnc2ccc(-c3ccccc3C#N)cc12 | > 11.4 µM | -26.1% | 1 µM (active) | 7.18% | 14.4% | > 46 µM | > 46 µM | inactive | – | inactive | – | 1.26 µM (active) | 11.2 µM (active) | 7.08 µM (active) | inactive | inactive | – | – | – | – |
